Shiga inhibitor – blocks Shiga toxin action in Vero cells. Vero cells, Shiga toxin protein synthesis inhibition reporter. inhibition, % at 38.7 µM. actives 9.2% (n = 290,000); in the data active means inhibition mostly above about 28%, no sharp cut-off; inactive means mostly below about 43%; further: 0% is about no effect
Sm TGR block – S. mansoni TGR enzyme inhibition; Q962Y6; purified TGR, DTNB reduction, TNB absorbance 405 nm; Potency, µM (titrated, usually from 114 µM), for the others: at the top dose activity change, negative = inhibition, hits mostly inhibitors; actives 3% (n = 360,000); AID 485364; further: potency means the concentration at half of the fitted maximal effect; on the % scale 0 is the no-effect control and ±100 the full control effect; nearly all actives have a fitted effect of over 60% in size
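First, TGR (20 nM dispensed) and NADPH were mixed with compound. Second, a 15 min room-temperature incubation followed. Third, further NADPH and then DTNB were added to start the reaction. Finally, TNB absorbance was monitored kinetically.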
LmPK inhibitor – inhibitors of Leishmania mexicana pyruvate kinase | AID 1721 | Q27686 | actives 0.37% (n = 290,000) | purified LmPK, Kinase-Glo ATP luminescence, 1 h | Potency, µM (doses to about 57.5 µM), inactives show at the highest dose activity change, negative = inhibition, actives largely listed as inhibitors; further: potency means the concentration at half of the fitted maximal effect; on the % scale 0 is the no-effect control and ±100 the full control effect
Target sequence (Q27686 whole entry, looked up): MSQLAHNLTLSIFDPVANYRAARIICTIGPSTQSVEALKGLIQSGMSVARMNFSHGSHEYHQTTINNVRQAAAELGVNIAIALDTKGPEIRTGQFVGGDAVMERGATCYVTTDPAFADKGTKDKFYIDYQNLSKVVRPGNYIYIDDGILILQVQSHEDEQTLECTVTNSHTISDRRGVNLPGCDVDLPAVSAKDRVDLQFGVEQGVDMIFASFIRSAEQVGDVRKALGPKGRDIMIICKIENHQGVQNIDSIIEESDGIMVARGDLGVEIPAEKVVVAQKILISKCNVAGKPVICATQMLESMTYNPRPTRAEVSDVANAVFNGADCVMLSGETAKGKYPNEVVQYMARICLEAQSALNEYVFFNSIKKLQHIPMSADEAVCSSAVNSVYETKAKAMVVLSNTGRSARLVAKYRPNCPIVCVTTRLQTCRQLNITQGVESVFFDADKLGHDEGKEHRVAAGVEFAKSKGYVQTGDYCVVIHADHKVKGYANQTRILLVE
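Pyruvate kinase activity monitored as ATP production (luciferase luminescence). Conditions: 0.1 nM enzyme, 0.5 mM PEP, 0.1 mM ADP, 1 h, RT; normalized against uninhibited and no-enzyme wells.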
TbPYK inhibitor – inhibitors of Trypanosoma brucei pyruvate kinase; TbPYK enzyme, Kinase-Glo Plus ATP luminescence, 45 min; Potency, µM (highest dose often 76.8 µM), for inactives: at the highest dose activity, negative = inhibition, usual class: inhibitors; actives 0.12% (n = 410,000); further: potency means the concentration at half of the fitted maximal effect; on the % scale 0 is the no-effect control and ±100 the full control effect; nearly all actives have a fitted effect of over 50% in size
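Enzyme and substrate buffer are dispensed first and compound is pin-transferred. ADP at 130 uM final then starts the reaction, which runs 45 min at room temperature. Detection reagent is added for 10 min before luminescence is imaged.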
Giardia FBPA inh – Giardia lamblia aldolase inhibition. actives 0.71% (n = 290,000). Potency, µM (titrated, usually from 59.6 µM), for the others: at the highest dose activity, negative = inhibition, most hits filed as inhibitors. AID 2451. purified Giardia FBPA; further: potency means the concentration at half of the fitted maximal effect; on the % scale 0 is the no-effect control and ±100 the full control effect; nearly all actives have a fitted effect of over 55% in size
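40 nM FBPA preincubated 10 min at RT with compound (up to 57.5 uM final), then substrate plus GAPDH/TPI/NAD/arsenate coupling and diaphorase/resazurin added. Fluorescence read after 20 min at RT, 525/598 nm.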
CHX counter – counter-screen for Shiga toxin inhibitors: cycloheximide protein synthesis inhibition | cell reporter, cycloheximide protein synthesis inhibition counterscreen | max response, % | actives 12% (n = 300,000) | AID 2314; in the data active means max response mostly above about 13%, no sharp cut-off; inactive means mostly below about 14%; further: read at 38.3 µM for the half of the compounds with a filed dose; 0% is about no effect
* = called active by the depositor; i = inactive; u = inconclusive; x = no result shown; [ ] = dose if it differs, or a comment. The entries come from a sample that favours hits as a whole. Unless noted, the call rests on the fitted dose curve; in most records, active means well fitted curve in the direction sought with a large enough effect; inconclusive means small, poorly fitted or top-dose-only effect, or another doubt; inactive means no such curve, though single readings can be large; an effect the other way counts as inactive or inconclusive.

SMILES | Shiga inhibitor | Sm TGR block | LmPK inhibitor | TbPYK inhibitor | Giardia FBPA inh | CHX counter
Cc1ccc(OCC(=O)Nc2ccc(N(C)C)cc2)cc1 | 10 | 0% | -2% | -25% | 3% | -2
O=[N+]([O-])c1ccc(N2CCc3ccccc3C2)cc1 | x | 2% | -1% | 0% | -7% | 26*
Oc1ccc(N=Cc2ccc(OCc3ccccc3)cc2)cc1 | 80* | 4µM* | -27% | -23% | 20µM* | 44*
COc1ccc(CN2CCC2(C)C(=O)Nc2cnc3ccccc3c2)c2ccccc12 (centres undefined) | x | x | x | 1% | x | x
COc1ccc2cccc(N3CCN(CCNC(=O)c4ccc(F)cc4)CC3)c2c1 | x | x | x | x | -7% | x
O=C(O/N=C1/CCSc2ccccc21)c1ccccc1 | 40* | -7% | u | 5% | -5% | 39*
Cc1ccc(C)c(OCCC(=O)OCC(=O)Nc2ccc(Cl)cn2)c1 | x | -7% | x | -1% | x | x
O=C(C=Cc1ccccc1)c1ccc([N+](=O)[O-])cc1 | x | x | x | -2% | x | x
O=C(Nc1ccc(F)cc1)Nc1cccnc1 | 23 | 0% | 3% | 2% | 5% | -3
Cc1cccc(N2C(=O)C(Cl)=C(N3CCOCC3)C2=O)c1 | 19 | 40µM* | 5% | -14% | -7% | 11
COc1ccc2[nH]cc(CCNc3nc(-c4cccnc4)nc4ccccc34)c2c1 | x | x | x | x | -14% | x
CCC(Oc1ccccc1)C(=O)Nc1ccc(S(=O)(=O)Nc2cc(C)on2)cc1 (centres undefined) | -4 | 15% | -10% | 1% | 1% | -3
CN(C)S(=O)(=O)c1cccc(C(=O)OCC(=O)Nc2sccc2C#N)c1 | 75* | -1% | 12% | 1% | 9% | 56*
O=C(C1=C(O)C(=O)N(Cc2ccco2)C1c1cccnc1)c1cc2ccccc2o1 (centres undefined) | -3 | 25µM* | 5% | -17% | 11% | -2
COc1ccc(C(=O)N/C(N)=N/c2nc3ccccc3o2)cc1 | 7 | 5% | -1% | -2% | 11% | 7
Cc1nc2ccc(-c3ccccc3)cc2o1 | 63 | 2% | -6% | -6% | -1% | 53*
O=C(Cn1c(=O)n(Cc2nc(-c3ccccc3)no2)c(=O)c2cc3c(cc21)OCO3)Nc1ccc(Cl)cc1 | x | 7% | x | -1% | x | x
COc1ccc(N2CCN(S(=O)(=O)CCNC(=O)c3ccc(C(F)(F)F)cc3)CC2)cc1 | x | -3% | x | 6% | x | x
COc1cccc(/C=C/c2nc(C#N)c(NCC(C)C)o2)c1 | 85* | -32% | -1% | -12% | 0% | 29*
COc1ccc(CNc2cc(-c3ccoc3)ncn2)c(OC)c1 | x | x | x | x | -10% | x
Cc1ccc(-c2c(C#N)c(N)nc3c2CCCC3)o1 | 20 | 25µM* | -22% | -3% | 12% | 1
COC(=O)[C@@]1(Cc2ccc(OC)cc2)[C@H]2c3cc(C(=O)N(C)C)n(C)c3C[C@H]2CN1C(=O)c1ccccc1 | x | x | x | x | 0% | x
CCc1ccccc1NC(=O)C1CCN(c2nn3c(=O)cc(C)nc3s2)CC1 | x | -3% | x | 0% | x | x
CCOC(=O)c1sc2cccc(Cl)c2c1N | 14 | -20% | -2% | 3% | -10% | 3
CCCCCCC(O)C/C=C\CCCCCCCC(=O)O (centres undefined) | x | x | x | 5% | x | x
SMILES | Shiga inhibitor | Sm TGR block | LmPK inhibitor | TbPYK inhibitor | Giardia FBPA inh | CHX counter
CC[C@@]1(c2ccccc2)NC(=O)NC1=O | 11 | x | x | x | 0% | 6
CCCCCC(=O)Nc1ccc(-c2csc(C)n2)cc1 | 77* | -20% | 1% | 11% | -11% | 46*
N#C/C(=C\c1ccc(OC(=O)c2ccc(Cl)s2)cc1)c1nc2ccccc2[nH]1 | 17* | 4% | -3% | -5% | 5% | 50*
COc1ccc(S(=O)(=O)N2Cc3ccccc3CC2C(=O)Nc2ccc(C)cc2)cc1OC (centres undefined) | x | 18% | x | 2% | x | x
O=C1CC(c2ccccc2)c2cc(O)ccc2O1 (centres undefined) | -3 | 22µM* | 6% | 1% | -4% | -2
O=C(O)/C(=C1\OC(=O)c2ccccc21)c1ccccc1 | 6 | -2% | 2% | 2% | 19% | -3
NC(=S)Nn1c(CCC(=O)O)ccc1-c1ccccc1 | 15 | 2% | -1% | -15% | 1% | -4
COCCCCCCCCCCCC(=O)O | x | x | x | x | 4% | x
CCOc1ccc(Nc2ncnc3c2cnn3C)cc1 | 20 | 17% | 0% | -1% | -1% | 16*
CC(C)OC(=O)Cn1nnc2c(cnn2-c2ccccc2)c1=O | 65* | -12% | -2% | -13% | 9% | 46*
CNS(=O)(=O)/C=C/c1ccccc1 | 12 | -3% | -1% | 5% | 2% | 7
CC(C)(C)c1csc(NNC(=O)c2ccc(Cl)cc2)n1 | 64* | -12% | 2% | -2% | 7% | 29*
COc1ccccc1N1CCN(/N=C(\C)c2ccccc2O)CC1 | 34* | 10% | -1% | -9% | 9% | 32*
CCCCCCCC1=Cc2ccccc2C(C(C(C)=O)C(=O)OC)N1C(=O)OC (centres undefined) | x | x | -1%[11.5 µM] | x | 5%[12.9 µM] | x
Cc1nonc1OCCN1CCN(c2ccc([N+](=O)[O-])cc2)CC1 | 19 | -1% | 4% | 3% | -2% | 20*
CC(C)NCc1cc(Br)ccc1OCc1ccccc1 | -2 | 7% | 5% | 5% | -4% | -4
O=c1ccc(-c2n[nH]c(=S)n2-c2ccc(F)c(Cl)c2)n[nH]1 | 14 | 6% | -18% | u | u | -3
Cc1cc(C(=O)CN2C(=O)NC3(CCCCC3)C2=O)c(C)n1C | 45* | 9% | -2% | 1% | -2% | 38*
Cc1ccc(-n2nc(C(=O)N3CCC(C)CC3)c(=O)n(C)c2=O)cc1 | x | -5% | x | 1% | x | x
O=C(NNC(=O)c1cccs1)c1ccc(Cl)cc1 | 24 | 0% | -3% | -4% | 1% | 19*
CC1(C)CC(=O)c2cnc(NCc3ccco3)nc2C1 | -1 | -20% | 0% | 1% | 3% | 14*
Cc1cc2c(c(=O)n1-c1ccccc1)C1O[C@](c3ccsc3)(Cc3cc(C#N)ccc31)O2 | i | -29%[22.9 µM] | -15%[11.5 µM] | x | -19%[12.9 µM] | 1
CCOc1ccc(C2CC(=O)Nc3c2c(=O)[nH]c2ncnn32)cc1 (centres undefined) | x | -1% | x | 7% | x | x
O=C(NCc1cccnc1)c1noc2c1CCCC2 | 18 | 12% | -5% | 9% | 0% | -1
OCc1ccc(-c2cccc3nccn23)cc1 | x | x | x | 2% | x | x
Cn1cc(Br)c(C(=O)NC2C3CC4CC(C3)CC2C4)n1 (centres undefined) | 22 | 7% | 4% | x | 0% | 16

Screening results deposited in PubChem BioAssay by National Center for Advancing Translational Sciences (NCATS).
